TrxR1 inh: inhibitors of rat thioredoxin reductase 1 | O89049 | recombinant rTrxR1, NADPH fluorescence consumption, selenite substrate | Potency, µM (doses to about 114 µM), inactives show at the top dose activity change, negative = inhibition, hits mostly inhibitors | hit rate 1% among 390,000 | AID 588453; also: potency is read from the fitted curve at half-maximal effect; % is scaled to controls: 0 for no effect and ±100 for the full control effect; nearly all actives have a fitted effect of over 65% in size
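Rat TrxR1 (90 nM in the dispensed reagent) was pre-reduced with 400 uM NADPH for 5 min at room temperature, then incubated with compound for 15 min. After 400 uM selenite was added, NADPH fluorescence (Ex 340/Em 450 nm) was followed for 8 min.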
IDH1 R132H inh: blocks human mutant IDH1 R132H enzyme. IDH1-R132H enzyme, NADPH consumption, diaphorase/resazurin fluorescence. Potency, µM (titrated, usually from 76.6 µM), for inactives: at the top dose activity change, negative = inhibition, actives largely listed as inhibitors. hit rate 0.093% among 390,000. AID 602179; also: potency is read from the fitted curve at half-maximal effect; % is scaled to controls: 0 for no effect and ±100 for the full control effect; nearly all actives have a fitted effect of over 65% in size
Target sequence (O75874 whole entry R132H, stated change not applied): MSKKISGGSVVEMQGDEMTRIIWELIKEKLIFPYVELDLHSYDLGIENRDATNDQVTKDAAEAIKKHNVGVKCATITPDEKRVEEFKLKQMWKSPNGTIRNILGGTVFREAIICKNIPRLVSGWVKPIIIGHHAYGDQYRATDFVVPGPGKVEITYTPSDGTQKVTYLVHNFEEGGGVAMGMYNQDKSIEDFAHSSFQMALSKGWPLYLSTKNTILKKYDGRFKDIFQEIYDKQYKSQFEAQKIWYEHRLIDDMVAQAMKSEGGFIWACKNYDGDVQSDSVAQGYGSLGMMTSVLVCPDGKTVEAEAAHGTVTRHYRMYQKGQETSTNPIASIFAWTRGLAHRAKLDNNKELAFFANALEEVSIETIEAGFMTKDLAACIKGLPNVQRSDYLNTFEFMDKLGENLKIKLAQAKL
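IDH1-R132H (0.5 ug/mL dispensed) in pH 7.5 Tris buffer was preincubated 30 min with compound, then given a substrate mix of 0.016 mM NADPH and 2 mM alpha-KG for 80 min at room temperature; remaining NADPH was read by diaphorase/resazurin fluorescence.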
FBPA coupling cs: coupling enzyme interference in Giardia aldolase counter-screen; hit rate 0.67% among 290,000; coupling enzyme system counterscreen, AmpLite Red fluorescence; activity change, negative = inhibition, % at 58.2 µM, hits read low; in the data active = activity change below about -30%; also: % is scaled to controls: 0 for no effect and ±100 for the full control effect
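First, compound is pin-transferred into glyceraldehyde-3-phosphate coupling-enzyme reagent at 57.5 uM final and held 10 min at RT. Next, substrate, coupling system and AmpLite Red are added. After 20 min RT, fluorescence (525/598 nm) is read.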
TrxR1 substrate: rat thioredoxin reductase 1 substrate activity | O89049 | purified TrxR1 substrate turnover, NADPH consumption readout | Potency, µM (doses to about 114 µM), inactives show at the top dose activity change, negative = substrate turnover | hit rate 0.01% among 390,000 | AID 588456; also: potency is read from the fitted curve at half-maximal effect; % is scaled to controls: 0 for no effect and ±100 for the full control effect; nearly all actives have a fitted effect of over 50% in size
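Rat TrxR1, dispensed at 90 nM, was prereduced with 400 uM NADPH (final) for 5 min at ~22 deg C, then incubated with compound 15 min before 400 uM selenite. A first-read NADPH fluorescence drop versus no-compound background flagged substrates.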
Eya2 inh: inhibitors of human Eya2 phosphatase activity | hit rate 0.006% among 330,000 | O00167 | AID 488837 | recombinant Eya2, OMFP fluorescence dephosphorylation (OMFP is methylfluorescein phosphate) | Potency, µM (titrated, usually from 76.9 µM), for inactives: at the highest dose activity, negative = inhibition, actives largely listed as inhibitors; also: potency is read from the fitted curve at half-maximal effect; % is scaled to controls: 0 for no effect and ±100 for the full control effect
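Eya2 protein (added as 0.2 uM solution) was preincubated with compound for 10 min at ambient temperature in 50 mM HEPES pH 7.5, 50 mM NaCl, 5 uM MgCl2, 0.05% BSA, 1 mM DTT. OMFP (added at 50 uM) then reacted 10 min; fluorescence read at 485/525 nm.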
IDH1 autofl: interferes with resorufin fluorescence in IDH1 counter-screen. shares compounds with IDH1 R132H inh. inhibition of signal, % at 51.2 µM. Resorufin detection reagent fluorescence interference, cell-free. 750 tested, under 10 active;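 also: 0% = wells with normal resorufin and full inhibition = wells lacking resorufin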
WT IDH1 inh: wild-type IDH1 (human) inhibition counterscreen. shares compounds with IDH1 R132H inh. WT IDH1 enzyme, NADPH diaphorase/resazurin fluorescence. Potency, µM (series often up to 115 µM), for inactives: at the highest dose activity change, negative = inhibition, hits mostly inhibitors. hit rate 9% among 750. AID 623995;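 also: potency is read from the fitted curve at half-maximal effect; 0% = full WT IDH1 enzyme control and full inhibition = no enzyme wells; nearly all actives have a fitted effect of over 55% in size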
Target sequence (O75874 whole entry, looked up): as the sequence (O75874 whole entry R132H, stated change not applied) above, with H132R counted along it
IDH1 R132H conf: inhibits human mutant IDH1 enzyme in cherrypick confirmation. shares compounds with IDH1 R132H inh. IDH1 R132H enzyme, NADPH diaphorase/resazurin fluorescence. Potency, µM (series often up to 76.6 µM), inactives show at the top dose activity change, negative = inhibition, most hits filed as inhibitors. hit rate 83% among 750; also: potency is read from the fitted curve at half-maximal effect; nearly all actives have a fitted effect of over 50% in size
* = called active by the depositor; i = inactive; ? = inconclusive; nt = not tested or not shown; [ ] = dose if it differs, or a comment. Most compounds without a hit are left out; they make up all but 1.5% or so of the library. Unless noted, calls follow the shape of the dose curve; as a rule, active = well fitted curve in the direction sought with a large enough effect; inconclusive = small, poorly fitted or top-dose-only effect, or another doubt; inactive = no such curve, though single readings can be large; an effect the other way counts as inactive or inconclusive.

SMILES | TrxR1 inh | IDH1 R132H inh | FBPA coupling cs | TrxR1 substrate | Eya2 inh | IDH1 autofl | WT IDH1 inh | IDH1 R132H conf
CCc1ccc(-n2c(=O)c3c(C)c(C(=O)N(C)C)sc3n(Cc3cccc(C)c3)c2=O)cc1 | 35.8%[57.1 µM] | ? | nt | 14.0%[57.1 µM] | nt | -3.3 | -9.7% | 31.6µM*
O=C1CN(c2nc(-c3cccs3)nc3sc4c(c23)CCCC4)CCN1 | -5.8%[57.1 µM] | 52.1µM* | 0.1 | 21.2%[57.1 µM] | -20.5% | -14.3 | ? | 28.2µM*
Cc1ccc(N(C(=O)c2nsc(Cl)c2Cl)C(C(=O)NC2CCCC2)c2ccc(O)cc2)cc1C (centres undefined) | 22.0%[57.1 µM] | ? | 0.9 | 6.8%[57.1 µM] | -5.4% | 1.4 | 16.0% | 14.1µM*
CC(=O)C1=C(c2cccc([N+](=O)[O-])c2)N(C(C)=O)n2c(C)nnc2S1 | ? | 20.7µM* | 1.8 | 6.2% | 6.5% | -8.8 | i | 3.16µM*
CCCN1CNc2c(c(=O)[nH]c(=S)n2CCc2ccc(C)cc2)C1 | -13.3% | nt | nt | -5.6% | nt | nt | nt | nt
O=C(O)CCCCCN1C(=O)/C(=C/c2cn(-c3ccccc3)nc2-c2cccs2)SC1=S | -16.8% | ? | nt | -16.4% | nt | -2.3 | 1.0% | 35.5µM*
Cc1ccc(-n2c(=O)c3c(C)c(C(=O)N(C)C)sc3n(Cc3ccccc3C)c2=O)cc1C | 13.3%[57.1 µM] | ? | nt | -0.5%[57.1 µM] | nt | -4.7 | 2.0% | 22.4µM*
CN(C)c1ccc(/C=C2\CCc3cc(N)ccc32)cc1 | -7.9% | nt | nt | -8.6% | nt | nt | nt | nt
CCNC(=O)N1C(CC(=O)OCC)C(=O)NC2CCCCC21 (centres undefined) | 3.8%[57.1 µM] | 3.0% | 1.3 | 3.3%[57.1 µM] | -0.1% | nt | nt | nt
CCCOC(=O)CSC1=C(C#N)C(c2ccccc2OC)C(C#N)C(=O)N1 (centres undefined) | -20.0% | ? | 2.9 | -6.6% | -27.2% | 6.4 | 90.9% | 44.7µM*
COc1ccc(NC(=O)c2noc3c2CCC3)cc1 | -24.5%[57.1 µM] | 3.7% | 0.7 | -3.7%[57.1 µM] | 2.2% | nt | nt | nt
Fc1ccc(Nc2nc(NCc3ccco3)c3ccccc3n2)cc1 | 29.9% | ? | 0.3 | 18.2% | 1.4% | 8.6 | 6.3% | 28.2µM*
NC(=O)c1csc(-c2ccncc2)n1 | -9.7% | 4.3% | 2.7 | -8.9% | 9.6% | nt | nt | nt
O=C1CCSC2(C(=O)N(Cc3ccc(F)cc3)c3ccccc32)N1c1cccc(F)c1 (centres undefined) | 5.4% | 28.2µM* | nt | -3.8% | nt | -0.6 | -17.5% | ?
COc1ccc(-c2nnc3n2N=C(c2cc(OC)ccc2OC)CS3)c(OC)c1 | nt | nt | 0.5 | nt | nt | nt | nt | nt
COc1ccc(-c2nn(-c3ccccc3)cc2/C=C2/SC(=S)N(CCC(=O)O)C2=O)c(C)c1 | -9.9% | 46.5µM* | 4.7 | -9.2% | 11.1% | 2.3 | ? | 35.5µM*
CCOC(=O)C1(c2ccccc2)SC(C(=O)OCC)(c2ccccc2)S1 (centres undefined) | nt | 12.9% | nt | nt | nt | nt | nt | nt
COCCN1C(=O)c2[nH]nc(-c3cc(C)ccc3O)c2C1c1ccc(C(C)C)cc1 (centres undefined) | 13.4% | ? | nt | -3.3% | nt | -2.7 | -2.4% | 31.6µM*

Screening data deposited in PubChem by National Center for Advancing Translational Sciences (NCATS).
